# Data taken from PubChem BioAssay.
# Calls of active or inactive are those of the source. Unless noted, how the calls were made is not given here.
# What was measured:
# [1] = tested on: XIP peptide (Xip251-270) binding; assay: XIP fragment 251-270 binding compounds – biochemical, small-molecule microarray, fluorescence 635/667 nm, 0.1 µg/mL protein, primary screen (AID 1182); details: fluorescent protein binding, 635 nm, higher = more signal, called active from +8 up or from −8 down
# XIP peptide (Xip251-270) = assay: compounds binding XIP fragment 251-270 – biochemical, small-molecule microarray, fluorescence 635/667 nm, 0.5 µg/mL protein, primary screen (AID 1183); details: fluorescence 635 nm, higher = more signal
# [2] = blood-stage malaria parasite viability loss – strain 3D7, DAPI fluorescence, 100 nL, primary screen (AID 1184);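 further: parasites grown inside human red blood cells in medium with human serum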; details: P. falciparum 3D7 growth, 3 d, higher = more signal
# [3] = biological target: Homeobox protein Hox-A13 (Mus musculus) (UniProt Q62424); assay: disruptors of Hoxa13 oligonucleotide interaction – biochemical, fluorescence polarization, labeled oligonucleotide, primary screen (AID 1185); details: Hoxa13:DNA binding, 15 min, higher = more signal, called active from +8 up or from −8 down
# Chain of Homeobox protein Hox-A13 (Mus musculus) (Q62424 whole entry, looked up): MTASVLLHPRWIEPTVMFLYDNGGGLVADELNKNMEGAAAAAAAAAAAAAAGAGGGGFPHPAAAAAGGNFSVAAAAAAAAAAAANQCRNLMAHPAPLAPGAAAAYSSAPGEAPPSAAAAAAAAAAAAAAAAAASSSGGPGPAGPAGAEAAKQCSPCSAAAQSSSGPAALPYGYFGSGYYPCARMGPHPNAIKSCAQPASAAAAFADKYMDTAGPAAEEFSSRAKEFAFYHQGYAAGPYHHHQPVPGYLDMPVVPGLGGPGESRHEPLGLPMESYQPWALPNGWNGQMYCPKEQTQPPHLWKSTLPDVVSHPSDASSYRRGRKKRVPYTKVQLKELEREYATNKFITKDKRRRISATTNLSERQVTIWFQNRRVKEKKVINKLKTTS
# [4] = blockers of DNA damage checkpoint Chk1 activation – imaging, HeLa, hydroxyurea, phospho-Chk1 antibody, percent positive cells, primary screen (AID 1186); details: hydroxyurea-induced phospho-Chk1 immunofluorescence imaging, higher = more signal
# [5] = blockers of DNA damage checkpoint Chk1 activation – imaging, HeLa, hydroxyurea, phospho-Chk1 nuclear intensity, primary screen (AID 1187); details: hydroxyurea-induced phospho-Chk1 immunofluorescence imaging, higher = more signal
SMILES,composite z-score [1],composite z-score (XIP peptide (Xip251-270)),z-score [2],z-score [3],z-score [4],z-score [5]
CN1C(=O)C2C=CC(C(O)c3ccc(I)cc3)N(Nc3ccccc3)C2C1=O (stereo not given),0.56 (inactive),0.755,-0.371,-4.54 (inactive),0.178 (inactive),0.0306 (inactive)
[N-]=[N+]=Nc1ccccc1[C@@H]1OC(c2ccc(OCCCO)cc2)=N[C@]1(Cc1ccccc1)C(=O)NCc1ccccc1,0.174 (inactive),0.804,-1.97,-0.694 (inactive),0.458 (inactive),0.433 (inactive)
C=C(CCCC)/C(=C/C[C@H](OC(C)=O)c1ccc(OCCO)cc1)c1cc(C(=O)OC)ccc1OC,-0.124 (inactive),0.71,-2.82,-3.64 (inactive),-1.09 (inactive),-1.97 (inactive)
COc1ccc([Si](C)(C)[C@H]2[C@H](CCO)O[C@@]3(C(=O)N(Cc4ccc(N5C(=O)c6ccccc6Oc6ccccc65)cc4)c4ccccc43)[C@@H]2C)cc1,-0.136 (inactive),0.0004,-1.67,-1.05 (inactive),-0.557 (inactive),-0.583 (inactive)
[N-]=[N+]=Nc1ccccc1C[C@]1(C(=O)O)N=C(c2ccc(OCCCO)cc2)O[C@H]1c1ccccc1N=[N+]=[N-],0.466 (inactive),0.532,-1.5,-4.13 (inactive),-0.281 (inactive),0.0939 (inactive)
C=C(/C(=C/C[C@H](OC(=O)c1ccncc1)c1ccccc1OCCO)c1cnc2ccccc2c1)C(C)C,-0.0266 (inactive),0.615,-2.96,-4.2 (inactive),0.39 (inactive),0.0188 (inactive)
COC(=O)C1=CC(CCCO)=CC(C)N(Cc2cccc(OC(F)(F)F)c2)C=C1C(=O)OC (stereo not given),0.0257 (inactive),0.526,-1.12,-7.74 (inactive),-0.249 (inactive),-0.655 (inactive)
COCCOC(=O)N1C(=O)[C@@]2(c3cc(C#Cc4ccc(OC)cc4)ccc31)[C@H](c1ccc(OCCO)cc1)N1[C@H](c3ccccc3)[C@H](c3ccccc3)OC(=O)[C@H]1[C@@H]2C(=O)Nc1nc2ccccc2s1,0.968 (inactive),0.414,-0.817,1.31 (inactive),-0.007 (inactive),0.254 (inactive)
COCC1=C2[C@@H](CCc3ccccc3)OB(O)C[C@@H]2[C@@H]2C(=O)N(C)C(=O)[C@@H]2C1,0.0872 (inactive),0.763,1.22,-7.72 (inactive),0.684 (inactive),1.24 (inactive)
C=CC[C@H](OC(=O)Nc1ccc(SC)cc1)c1ccc(OCCO)cc1,1.07 (inactive),-0.141,0.749,-6.15 (inactive),0.108 (inactive),1.03 (inactive)
CN(C)C(=O)[C@]1(CCS(=O)(=O)c2ccccc2)N=C(c2ccc(OCCCO)cc2)O[C@@H]1c1ccccc1,0.428 (inactive),0.701,-1.96,-5.77 (inactive),-0.161 (inactive),0.0689 (inactive)
CCN(CC)c1ccc(N2CC=CC34O[C@@H]5C=CCCOC(=O)C5[C@H]3C(=O)N(CCO)[C@@H]4C2=O)cc1 (stereo not given in full),-0.828 (inactive),-0.72,0.0497,-5.85 (inactive),-0.516 (inactive),-0.584 (inactive)
COCCOC(=O)N1C(=O)[C@@]2(c3cc(C#CC4(O)CCCCCC4)ccc31)[C@H](C(=O)N1CCN(c3ncccn3)CC1)[C@H]1C(=O)O[C@H](c3ccccc3)[C@H](c3ccccc3)N1[C@@H]2c1ccccc1OCCO,1.01 (inactive),0.61,-2.07,-0.77 (inactive),-0.0411 (inactive),0.0349 (inactive)
O=C1C2C=CC(C(O)c3cccc(O)c3)N(Nc3ccccc3)C2C(=O)N1c1ccccc1 (stereo not given),-0.234 (inactive),0.214,-0.267,-1.18 (inactive),0.293 (inactive),0.126 (inactive)
COC(=O)[C@@]1(Cc2ccc(OC)cc2)[C@H]2c3cc(C(=O)N4CCCC4)n(Cc4cc(C)n(C)n4)c3C[C@H]2CN1C(=O)c1ccccc1,1.26 (inactive),0.528,-1.44,-4.85 (inactive),-0.6 (inactive),-0.279 (inactive)
CC(C)c1ccc(NN2C(C(O)Cc3ccccc3)C=CC3C(=O)N(c4ccccc4)C(=O)C32)cc1 (stereo not given),-0.0839 (inactive),0.655,-0.0057,-2.98 (inactive),0.656 (inactive),0.37 (inactive)
COCCCNC(=O)[C@@]1(c2ccc([N+](=O)[O-])cc2)CC(=O)N(CC23CC4CC(CC(C4)C2)C3)[C@@H]1c1ccc(CO)cc1I,1.15 (inactive),0.383,-1.13,-4.38 (inactive),0.568 (inactive),0.885 (inactive)
O=c1cccc(-c2ccc(F)cc2)o1,-0.133 (inactive),0.472,1.07,-0.287 (inactive),0.454 (inactive),0.606 (inactive)
O=C(O)[C@H]1C[C@H]2C(=O)N[C@@H](Cc3ccccc3)C(=O)N2[C@H]1c1cccc(OCCO)c1,-0.0627 (inactive),0.152,-0.74,-1.74 (inactive),0.464 (inactive),0.48 (inactive)
Cc1cccc([C@H]2C[C@H]3C(Br)=C[C@@H]2C(=O)[C@]32CO2)c1,-0.409 (inactive),-0.848,-0.528,-1.65 (inactive),0.139 (inactive),-0.0027 (inactive)
